# Measurements reported in PubChem BioAssay (NCI).
# About 83,000 compounds went through this panel and 20% of them were active in at least one assay; those are over-represented in the sample as a whole.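 Interpretation: 100, growth as untreated; towards 0, rising growth inhibition; 0, no net growth; 0 to -100, cell death. Compounds scoring below 10 were considered active.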 Values without a mark were called inactive. The source made the active and inactive calls.
# Assays:
# Experiment in all cases: NCI-60 one-dose screen, 48 h (100 = growth as untreated, 0 = no growth, -100 = all killed)
# Conditions in all cases: 10 µM unless noted
# T-47D breast = test system: T-47D breast
# BT-549 breast = test system: BT-549 breast
# MDA-MB-435 melanoma = test system: MDA-MB-435 melanoma
# SW-620 colon = test system: SW-620 colon
# MCF7 breast = test system: MCF7 breast
# HCT-116 colon = test system: HCT-116 colon
# HCC-2998 colon = test system: HCC-2998 colon
# KM12 colon = test system: KM12 colon
SMILES,growth (T-47D breast),growth (BT-549 breast),growth (MDA-MB-435 melanoma),growth (SW-620 colon),growth (MCF7 breast),growth (HCT-116 colon),growth (HCC-2998 colon),growth (KM12 colon)
CCOC(=O)Cc1cnn(C)c1NC(=O)c1ccc(Cl)cc1NC(C)=O,103%,93.2%,99.4%,105%,106%,101%,107%,102%
Brc1cccc(-c2nc(-c3ccc4c(c3)OCCO4)co2)c1,46.6% [25 µM],68.7% [25 µM],-31.9% [25 µM] (active),23% [25 µM],37% [25 µM],31.8% [25 µM],92.1% [25 µM],38.5% [25 µM]
NC1=CSC2=N/C(=C\c3ccc(Cl)cc3)C(=O)N12,79%,75.3%,68%,71.3%,67.2%,66.1%,90.2%,89.2%
Cc1nn(-c2nc3ccccc3[nH]2)c2c1C(c1ccc3c(c1)OCO3)CC(=O)N2 (centres undefined),45.6%,49.4%,5.5% (active),10.8%,17.4%,6.24% (active),63.6%,1.53% (active)
CCCCCCCCCCCCN1CCCC(C)C1 (centres undefined),74.6%,78.1%,95.9%,87.7%,68.6%,60.7%,86.9%,60.7%
Cn1c(=O)c2c(ncn2CC[N+](C)(C)C)n(C)c1=O,88.8%,115%,104%,106%,99.9%,100%,102%,105%
CN1CCN(c2ccc3nc(-c4ccc5nc(-c6ccc(OCCC(C)(C)C)cc6)[nH]c5c4)[nH]c3c2)CC1,73.4%,72.4%,-37.8% (active),-82.6% (active),-61.3% (active),-95% (active),-64.6% (active),-60.6% (active)
COc1ccc2nc(NC(=O)c3cccnc3Nc3cc(OC)c(OC)c(OC)c3)sc2c1,-7.17% (active),-90.5% (active),7.52% (active),27.8%,8.16% (active),-2.4% (active),77.8%,11.9%
Nc1cc2nc3ccccc3sc-2cc1=O,71.1%,63.1%,-68.2% (active),84.7%,44.3%,72.7%,100%,80.8%
COc1ccc(OCC(=O)Nc2ccc(-c3nc4ccccc4s3)cc2C)cc1,30.4%,91.9%,101%,97%,29.9%,74%,90.4%,107%
COCCCNc1nc(NC(=O)c2ccc(F)cc2C)cc(-c2cccnc2)n1,89.4%,103%,103%,109%,103%,101%,103%,104%
Cc1cc(N/N=C/c2nc(-c3ccc(Cl)cc3)oc2C)c2cc(Br)ccc2n1,74.5%,94%,-38.8% (active),-65.4% (active),-77.8% (active),4.35% (active),89.9%,55.3%
COc1cc2cc(COc3nccc(-c4ccc(Cl)cc4)n3)c(=O)[nH]c2cc1OC,85.5%,86.4%,65.6%,36.5%,46.3%,53.4%,11.7%,76.2%
Cc1cc(Nc2nc(N3CCNCC3)nc3ccccc23)n[nH]1,93%,88.6%,73%,103%,87%,80%,92.4%,26.7%
CCCCCC(=O)N(CCCC)CCCC,109%,102%,89.4%,117%,123%,108%,111%,109%
CC/C=C\C[C@H](O)C/C=C1/C(=O)C=C[C@@H]1C/C=C\CCCC(=O)NC,-0.635% (active),-4.05% (active),15.2%,7.47% (active),8.89% (active),-65% (active),-90.7% (active),-44.3% (active)
COc1ccc(-c2cc(/C=C3\C(=O)Nc4ccc(Cl)cc43)[nH]n2)cc1,47.4%,55.4%,-27.4% (active),26.9%,17%,26.8%,94.3%,43.8%
CC(=O)OC1Oc2cc(C)c(C)cc2-c2oc(=O)c(-c3cc4ccc(N(C)C)cc4oc3=O)cc21 (centres undefined),26.3%,59.3%,72.6%,104%,78.6%,48.3%,106%,94.5%
O=C(Nc1cccc2c1C(=O)c1cccc(Nc3cccc4c3C(=O)c3cccc(NC(=O)c5ccccc5)c3C4=O)c1C2=O)c1ccccc1,116%,113%,104%,109%,107%,109%,114%,114%
O=S(=O)(NCCCNc1cc(-c2cn(-c3ccccc3)nc2-c2ccccc2)ccn1)c1ccc(C(F)(F)F)cc1,38.7%,71.2%,50%,71.1%,39.2%,43.2%,64.1%,40.5%
Nc1ccc(Nc2nccc(-c3ccc4ccccc4c3)n2)cc1,57.1%,57.7%,8.53% (active),33.1%,19%,26.2%,71.9%,27.2%
O=C1C2CC=CCC2C(=O)N1CNc1ccc(Cl)cc1 (centres undefined),86.2%,84.1%,108%,94%,102%,90.1%,98.8%,104%
C(=N\Nc1ccccn1)/c1ccccn1,22.8%,-16.8% (active),33.6%,37.4%,12.4%,4.73% (active),19.2%,29.6%
Cc1cc(Nc2nc(N3CCN(C)CC3)nc3ccccc23)n[nH]1,71.2%,76.2%,52.2%,69.2%,46.2%,50.3%,87.6%,19%
O=C1c2cccnc2C(=O)c2c1c(C(=O)OCCN1CCCCC1)c1ccccn21,4.01% (active),20.1%,-5.97% (active),-13.6% (active),-43.3% (active),-8.36% (active),-46.6% (active),8.77% (active)
C[C@]12C[C@@H](c3ccoc3)OC(=O)[C@@H]1CC[C@]1(C)[C@@H]2CC[C@@H](O)[C@]1(C)O,82.6%,106%,57.4%,63.2%,108%,90.5%,95.8%,102%
COc1ccc(-c2cn3c(ccc4ccccc43)n2)cc1,76.5%,97.8%,114%,97.5%,75.8%,96.5%,109%,95.2%
N#Cc1c(N)nc(N)nc1Nc1ccc(Br)cc1,71.4%,86.2%,104%,105%,61.6%,137%,110%,93.9%
